Measured values: the antibiotic and cytotoxicity screens of Wong et al. (2023)
The campaign covered roughly 39,000 compounds. About 1,500 (3.8%) were called active. Shown is part of a subset that was picked to be rich in actives.

Tested on: HSkMC (human skeletal muscle cells)
Assay: cytotoxicity call (relative viability < 0.9)
Conditions: 10 µM

Row | Compound | cytotoxicity call
1 | C[C@@H]1CN([C@H](C)CO)C(=O)c2ccccc2-c2ccccc2CO[C@@H]1CN(C)Cc1cccc(C(F)(F)F)c1 | inactive
2 | C[C@H]1CN(C(=O)N(C)C)CCN1C(=O)N(C)C | inactive
3 | COc1ccc(-c2cnc3c(c2)C(=O)N([C@H](C)CO)C[C@@H](C)[C@H](CN(C)C(=O)Cc2cccnc2)O3)cc1 | inactive
4 | COc1ccc(S(=O)(=O)Nc2cccc3c2O[C@@H](CN(C)S(=O)(=O)c2cccs2)[C@@H](C)CN([C@@H](C)CO)C3=O)cc1 | inactive
5 | Cc1ccc(F)cc1NC(=O)[C@@H](C)N | inactive
6 | C[C@@H]1CN([C@@H](C)CO)C(=O)c2cc(NC(=O)C3CCCCC3)ccc2O[C@@H](C)CCCCO[C@H]1CN(C)Cc1ccc2c(c1)OCO2 | inactive
7 | C[C@H](CO)N1C[C@H](C)[C@@H](CN(C)C(=O)Nc2cccc3ccccc23)OCCCC[C@H](C)Oc2ccc(NC(=O)C3CCCCC3)cc2C1=O | inactive
8 | Cc1noc(C)c1NC(=O)N(C)C[C@H]1Oc2c(NC(=O)C3CCOCC3)cccc2C(=O)N([C@H](C)CO)C[C@H]1C | inactive
9 | COc1ccc(S(=O)(=O)Nc2ccc3c(c2)CC(=O)N([C@@H](C)CO)C[C@@H](C)[C@@H](CN(C)Cc2ccc(Cl)c(Cl)c2)O3)cc1 | active
10 | CCC(=O)OC(CC(=O)O)C[N+](C)(C)C.[Cl-] (stereo not drawn) | inactive
11 | Cc1ccc(S(=O)(=O)N(C)C[C@H]2Oc3ccc(NC(=O)C4CC4)cc3CC(=O)N([C@@H](C)CO)C[C@H]2C)cc1 | inactive
12 | c1cncc(-c2nc3ccc4ccccc4c3c3c2CCCC3)c1 | inactive
13 | O=C(C[C@H]1CC[C@H]2[C@@H](COC[C@@H](O)CN2S(=O)(=O)c2cccc(Cl)c2)O1)NCCCN1CCOCC1 | inactive
14 | C[C@H]1CN([C@@H](C)CO)C(=O)c2cc(NC(=O)Nc3ccc(C(F)(F)F)cc3)ccc2O[C@H]1CN(C)S(=O)(=O)c1ccc(Cl)cc1 | inactive
15 | OC[C@@H]1CC[C@@H]2O[C@H](CCc3ccc(C#Cc4ccccc4)cc3)[C@@H](n3cc(-c4ccccc4)nn3)C[C@@H]2O1 | active
16 | C[C@@H]1CN([C@H](C)CO)C(=O)c2cc(NC(=O)Nc3ccc(C(F)(F)F)cc3)ccc2O[C@@H]1CN(C)C(=O)Nc1ccc(F)cc1 | active
17 | C=C[C@](C)(O)CC/C=C(\C)C(=O)O[C@@H]1[C@@H](O[C@@](C)(C=C)CC/C=C(\C)C(=O)O[C@H]2C[C@@]3(C(=O)O[C@H]4OC[C@@H](O[C@H]5O[C@@H](CO)[C@@H](O)[C@@H](O[C@H]6O[C@@H](CO)[C@@H](O[C@H]7O[C@@H](CO)[C@@H](O)[C@@H](O)[C@@H]7O)[C@@H](O)[C@@H]6O)[C@@H]5O)[C@@H](O)[C@@H]4O)[C@@H](O)C[C@@]4(C)C(=CC[C@H]5[C@@]6(C)CC[C@@H](O[C@H]7O[C@@H](CO)[C@@H](O[C@H]8O[C@@H](CO)[C@@H](O)[C@@H](O[C@H]9OC[C@@H](O)[C@@H](O)[C@@H]9O)[C@@H]8O)[C@@H](O)[C@@H]7O)C(C)(C)[C@@H]6CC[C@@]54C)[C@@H]3CC2(C)C)OC[C@@H](O)[C@H]1O | active
18 | COc1cc2ncnc(Nc3ccc(F)c(Cl)c3)c2cc1OCCCN1CCOCC1 | inactive
19 | COc1ccc(CCN(C)CCCOc2ccc(S(=O)(=O)c3[nH]c4ccccc4c3C(C)C)cc2)cc1OC | active
20 | C[C@H](CO)N1C[C@H](C)[C@@H](CN(C)Cc2ccc(Cl)c(Cl)c2)Oc2ccc(NC(=O)Nc3ccc(F)cc3)cc2C1=O | inactive
21 | CC(C)NC(=O)Nc1ccc2c(c1)CC(=O)N([C@@H](C)CO)C[C@@H](C)[C@H](CN(C)S(=O)(=O)c1ccc(Cl)cc1)O2 | inactive
22 | C[C@@H]1CN([C@@H](C)CO)C(=O)Cc2cc(NS(=O)(=O)c3cccs3)ccc2O[C@@H]1CN(C)Cc1ccc(-c2ccccc2)cc1 | inactive
23 | C[C@@H]1CCCCO[C@H](CN(C)S(=O)(=O)c2cn(C)cn2)[C@@H](C)CN([C@H](C)CO)C(=O)c2cc(NS(=O)(=O)c3ccc(F)cc3)ccc2O1 | inactive

Row | Compound | cytotoxicity call
24 | C[C@@H]1CN([C@@H](C)CO)C(=O)Cc2cc(NC(=O)CCCCCC(=O)Nc3ccccc3N)ccc2O[C@@H]1CN(C)Cc1ccc(-c2ccccc2)cc1 | inactive
25 | C[C@@H]1CN([C@H](C)CO)C(=O)c2cccc(NC(=O)Nc3ccccc3)c2O[C@H]1CN(C)Cc1ccc(C(F)(F)F)cc1 | active
26 | COc1ccc2c3c(n(c2c1)C)[C@H](CO)N(C[C@]13CN(C1)C(=O)CN1CCOCC1)C(=O)Nc1ccc(cc1)F | inactive
27 | C[C@H]1CN([C@@H](C)CO)C(=O)c2cccc(NS(=O)(=O)c3ccc(F)cc3)c2O[C@@H]1CN(C)C(=O)Nc1ccc(C(F)(F)F)cc1 | inactive
28 | C[C@H](CO)N1C[C@H](C)[C@H](CN(C)Cc2ccc3c(c2)OCO3)OCCCC[C@H](C)Oc2ccc(NC(=O)Nc3cccc4ccccc34)cc2C1=O | active
29 | CN(C)C(=O)c1ccc(-c2cccc(-c3nc(C(=O)NCc4ccccc4)cc4c3[C@@H](CCO)N([S@@](=O)C(C)(C)C)C4)c2)cc1 | active
30 | CC(C)NC(=O)Nc1ccc2c(c1)CC(=O)N([C@@H](C)CO)C[C@@H](C)[C@H](CN(C)Cc1ccc(Oc3ccccc3)cc1)O2 | inactive
31 | CCS(=O)(=O)Nc1ccc2c(c1)/C(=C(/Nc1ccc(CN3CCCCC3)cc1)c1ccccc1)C(=O)N2 | active
32 | COCC#Cc1cnc2c(c1)C(=O)N([C@H](C)CO)C[C@H](C)[C@H](CN(C)C(=O)Nc1ccc(OC)cc1)O2 | inactive
33 | COc1cc(N2CCC(N)CC2)ccc1Nc1ncc(Cl)c(-c2c[nH]c3ccccc23)n1 | active
34 | C[C@@H]1CN([C@@H](C)CO)C(=O)c2cc(NC(=O)Cc3cn(C)c4ccccc34)ccc2O[C@H]1CN(C)Cc1ccc(Cl)c(Cl)c1 | inactive
35 | COCC(=O)Nc1ccc2c(c1)C(=O)N(C)C[C@@H](OC)[C@@H](C)CN(C(=O)Cc1cccnc1)[C@@H](C)CO2 | inactive
36 | C[C@@H]1CN([C@H](C)CO)C(=O)Cc2cc(NC(=O)Nc3ccc(C(F)(F)F)cc3)ccc2O[C@H]1CN(C)C(=O)Nc1cccc2ccccc12 | inactive
37 | O=C(CCCCCCC(=O)Nc1ccc([C@H]2O[C@@H](CN3CCCCCCC3)C[C@H](c3ccccc3)O2)cc1)NO | inactive
38 | C[C@@H]1CN([C@H](C)CO)C(=O)c2cc(NC(=O)Cn3cnnn3)ccc2O[C@H]1CN(C)Cc1ccc(-c2ccccc2)cc1 | inactive
39 | C[C@@H]1CN([C@H](C)CO)C(=O)c2cccc(NC(=O)Nc3ccc4c(c3)OCO4)c2O[C@H]1CN(C)Cc1ccc(-c2ccccc2)cc1 | inactive
40 | CC(=O)[C@]1(O)Cc2c(O)c3c(c(O)c2[C@@H](O[C@@H]2C[C@@H](N)[C@H](O)[C@@H](C)O2)C1)C(=O)c1c(O)cccc1C3=O | active
41 | COc1ccc(NC(=O)Nc2ccc3c(c2)C(=O)N([C@H](C)CO)C[C@@H](C)[C@H](CN(C)S(=O)(=O)c2ccc(Cl)cc2)OCCCC[C@H](C)O3)cc1 | inactive
42 | CN(C)Cc1cn(CC[C@H]2CC[C@H](N)[C@@H](CO)O2)nn1 | inactive
43 | C[C@@H]1CN([C@@H](C)CO)C(=O)c2cc(NC(=O)Nc3ccc(C(F)(F)F)cc3)ccc2O[C@H]1CN(C)S(=O)(=O)c1ccc(Cl)cc1 | inactive
44 | Cc1noc(C)c1NC(=O)N(C)C[C@@H]1Oc2ccc(NC(=O)CCCN(C)C)cc2C(=O)N([C@@H](C)CO)C[C@H]1C | inactive
45 | Cc1ccccc1-c1ccc2c(c1)O[C@H](CN(C)C(=O)Nc1ccc(C(F)(F)F)cc1)[C@H](C)CN([C@@H](C)CO)S2(=O)=O | inactive
46 | C[C@H](CO)N1C[C@H](C)[C@@H](CN(C)Cc2ccc(-c3ccccc3)cc2)Oc2ccc(NS(=O)(=O)c3ccc(F)cc3)cc2CC1=O | inactive

Row | Compound | cytotoxicity call
47 | C[C@H]1CN([C@@H](C)CO)C(=O)Cc2cc(NC(=O)Nc3ccc(C(F)(F)F)cc3)ccc2O[C@@H]1CN(C)Cc1ccccc1 | inactive
48 | Cn1cnc(S(=O)(=O)N2C[C@@H](O)COC[C@H]3O[C@H](CC(=O)NC4CCC4)CC[C@@H]32)c1 | inactive
49 | O=C1O[C@@H](c2ccccc2)[C@@H](c2ccccc2)N2[C@@H](c3ccc(O)cc3)[C@]3(C(=O)Nc4ccc(C#CC5(O)CCCCCC5)cc43)[C@@H](C(=O)N3CCCCCCC3)[C@H]12 | inactive
50 | COc1ccc(NC(=O)N2C[C@H](O)COC[C@H]3O[C@@H](CC(=O)NCc4ccccc4OC)CC[C@@H]32)cc1 | inactive
51 | C[C@@H]1CN([C@H](C)CO)C(=O)c2cc(NC(=O)c3ccncc3)ccc2O[C@@H]1CN(C)S(=O)(=O)c1cn(C)cn1 | inactive
52 | C[C@@H]1CN([C@@H](C)CO)C(=O)c2cc(NS(=O)(=O)c3cn(C)cn3)ccc2O[C@@H](C)CCCCO[C@@H]1CN(C)S(=O)(=O)c1ccccc1 | inactive
53 | COc1ccc(NC(=O)Nc2ccc3c(c2)C(=O)N([C@@H](C)CO)C[C@H](C)[C@@H](CN(C)Cc2ccc(Cl)c(Cl)c2)OCCCC[C@@H](C)O3)cc1 | inactive
54 | Cc1ccc(S(=O)(=O)N(C)C[C@@H]2Oc3c(NC(=O)C4CCOCC4)cccc3C(=O)N([C@H](C)CO)C[C@H]2C)cc1 | inactive
55 | C[C@@H]1CN([C@@H](C)CO)C(=O)c2cc(NC(=O)c3ccncc3)ccc2O[C@H]1CN(C)Cc1ccc(-c2ccccc2)cc1 | inactive
56 | C[C@@H]1CN([C@@H](C)CO)C(=O)c2cc(NC(=O)Nc3ccc(C(F)(F)F)cc3)ccc2O[C@@H](C)CCCCO[C@H]1CN(C)Cc1ccccc1 | active
57 | C[C@H]1CN([C@@H](C)CO)C(=O)c2cccc(NC(=O)Nc3ccc(C(F)(F)F)cc3)c2O[C@@H]1CN(C)Cc1ccccc1 | active
58 | C[C@@H]1CCCCO[C@@H](CN(C)C(=O)Nc2cccc3ccccc23)[C@@H](C)CN([C@H](C)CO)C(=O)c2cc(NC(=O)Nc3ccc(C(F)(F)F)cc3)ccc2O1 | active
59 | NCC[C@H]1CC[C@H](NC(=O)c2ccccc2F)[C@H](CO)O1 | inactive
60 | C[C@H]1CN([C@@H](C)CO)C(=O)Cc2cc(NS(=O)(=O)c3ccc(Cl)cc3)ccc2O[C@H]1CN(C)Cc1ccc(C(F)(F)F)cc1 | active
61 | N=C(C[n+]1ccccc1)NO | inactive
62 | CC(C)NC(=O)N(C)C[C@H]1Oc2ccc(NS(=O)(=O)c3cn(C)cn3)cc2C(=O)N([C@H](C)CO)C[C@@H]1C | inactive
63 | COc1ccc(S(=O)(=O)Nc2ccc3c(c2)C(=O)N([C@H](C)CO)C[C@H](C)[C@H](CN(C)Cc2ccc(-c4ccccc4)cc2)O3)cc1 | inactive
64 | COc1ccccc1CNC(=O)C[C@@H]1C[C@@H]2c3cc(NC(=O)c4ccc5c(c4)OCO5)ccc3O[C@@H]2[C@@H](CO)O1 | inactive
65 | CC(C)C#Cc1ccc2c(c1)O[C@H](CN(C)C(=O)Cc1ccccn1)[C@H](C)CN([C@H](C)CO)S2(=O)=O | inactive
66 | CO[C@H]1CN(C)C(=O)c2ccc(NS(=O)(=O)c3cn(C)cn3)cc2OC[C@@H](C)N(CC2CC2)C[C@@H]1C | inactive
67 | CC1(C)C=Cc2c(nc3ccccc3c2NCc2ccccc2)C1 | inactive
68 | CCCC[P+](CCCC)(CCCC)Cc1ccc(NC(=O)[C@H](Cc2ccc3ccccc3c2)N/C(=N/C2CCCCC2)NC2CCCCC2)cc1 | inactive
